GDH-TPI counter-1 = GDH-TPI coupling enzyme inhibitors, primary screen, artefact control for M. tuberculosis FBA inhibitor project, biochemical, absorbance, full deck; GDH-TPI coupled enzyme counterscreen, NADH absorbance; inhibition, % at 4.8 µM; 360,000 compounds, 1.2% hits; AID 588335, 2011; in the data active means inhibition above about 30%
Rv3671c protease = Rv3671c serine protease inhibitors, primary screen, biochemical, fluorescence polarization, M. tuberculosis H37Rv | 320,000 compounds, 0.048% hits | P9WHR9 | inhibition, % at 5.96 µM | AID 2606, 2010; in the data active means inhibition above about 38%;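 further: extracellular domain of Rv3671c used as enzyme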
Mtb bLac sens = beta-lactam sensitization of Mtb H37Rv, H37Rv | inhibition, % at 25 µM | 330,000 compounds, 0.27% hits | AID 434955, 2010 | M. tuberculosis H37Rv growth with meropenem, percent inhibition; call rule not given here;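 further: growth measured after seven days incubation then overnight dye step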
RecA intein inh = Mtb RecA intein splicing inhibitors, primary screen, biochemical, fluorescence, HTS; Protein RecA (Mycobacterium tuberculosis (strain ATCC 25618 / H37Rv)), P9WHJ3; cell-free RecA intein splicing; inhibition, % (concentration not given with the values); 290,000 compounds, 0.75% hits; in the data active means inhibition above about 30%; inconclusive means no clear call, values can overlap the other calls
Target sequence (P9WHJ3 whole entry, looked up): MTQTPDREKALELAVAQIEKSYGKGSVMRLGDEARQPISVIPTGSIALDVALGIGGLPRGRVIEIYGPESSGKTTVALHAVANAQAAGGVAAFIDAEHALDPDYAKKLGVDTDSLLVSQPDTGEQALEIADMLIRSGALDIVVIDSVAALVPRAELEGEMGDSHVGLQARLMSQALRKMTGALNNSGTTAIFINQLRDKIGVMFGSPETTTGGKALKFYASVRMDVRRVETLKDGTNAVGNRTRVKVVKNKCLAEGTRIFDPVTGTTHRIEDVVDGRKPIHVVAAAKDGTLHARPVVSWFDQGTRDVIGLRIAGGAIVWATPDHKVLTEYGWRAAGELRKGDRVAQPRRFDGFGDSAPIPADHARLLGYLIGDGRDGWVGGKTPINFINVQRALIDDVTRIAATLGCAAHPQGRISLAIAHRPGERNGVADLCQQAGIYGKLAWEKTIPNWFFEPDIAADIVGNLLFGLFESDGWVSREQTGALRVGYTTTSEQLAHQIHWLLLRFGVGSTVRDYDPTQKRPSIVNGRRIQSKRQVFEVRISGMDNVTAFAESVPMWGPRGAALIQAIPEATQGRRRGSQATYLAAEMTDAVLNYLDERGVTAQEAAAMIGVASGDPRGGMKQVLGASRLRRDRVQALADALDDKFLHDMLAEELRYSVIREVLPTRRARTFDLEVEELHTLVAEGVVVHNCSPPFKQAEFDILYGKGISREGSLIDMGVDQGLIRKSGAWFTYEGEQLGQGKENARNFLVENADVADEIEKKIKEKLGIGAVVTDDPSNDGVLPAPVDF
FBA Mtb inh = Mtb FBA enzyme inhibitors, primary screen, biochemical, fluorescence, strain H37Rv. Fructose-bisphosphate aldolase (Mycobacterium tuberculosis (strain ATCC 25618 / H37Rv)), …. purified M. tuberculosis FBA, fluorescence read-out. inhibition, % at 1 µM. 360,000 compounds, 2.3% hits. AID 588726, 2011
Mtb UGM inh = M. tuberculosis UGM enzyme inhibitors, primary screen, biochemical, fluorescence polarization, single point | inhibition, % at 10 µM | purified UGM, fluorescence polarization probe displacement | 320,000 compounds, 0.06% hits | AID 504406, 2011; in the data active means inhibition above about 10%, passing the limit was not always enough; inconclusive means no clear call, values can overlap the other calls
Mtb FBA inh conf = M. tuberculosis aldolase blockers, biochemical, fluorescence, strain H37Rv, confirmation | shares compounds with FBA Mtb inh | purified M. tuberculosis FBA, fluorescence read-out | inhibition, % at 1 µM | AID 651616, 2012 | 5,600 compounds, 78% hits
GDH-TPI counter-2 = GDH-TPI coupling enzyme inhibitors, artefact control for M. tuberculosis FBA inhibitor project, biochemical, fluorescence, high throughput | 5,600 compounds, 81% hits | inhibition, % at 1 µM | GDH-TPI coupled enzyme counterscreen | shares compounds with FBA Mtb inh; in the data active means inhibition above about 10%
Hits are given with their value. A selection: hits, their analogues and other compounds. The true share with any hit is near 4%. Unless noted, no stated cut-off is given here; in the data, active means inhibition above about 27%; inactive means the rest.

How did C=CCN(C(=O)CSc1nnnn1C)c1nc(-c2ccccc2)cs1 do in these assays?
GDH-TPI counter-1: inactive; FBA Mtb inh: inactive

What do the screens show for `COc1ccccc1-c1cc2nc(-c3ccccc3)cc(N3CCN(C(=O)c4ccoc4)CC3)n2n1`?
GDH-TPI counter-1: inactive; FBA Mtb inh: 55; Mtb FBA inh conf: inactive; GDH-TPI counter-2: inactive

Results for CC[C@@H]1C(c2cccc(Cl)c2)=NN(c2ccc(Br)cc2)[C@H]1C(=O)N1CCOC1=O ?
GDH-TPI counter-1: inactive; FBA Mtb inh: 55.3; Mtb FBA inh conf: 60.1; GDH-TPI counter-2: 43.4

How did CC(C)CNC(=S)N(CCN(C)C)Cc1cc2cc3c(cc2[nH]c1=O)OCO3 do in these assays?
GDH-TPI counter-1: inactive; Rv3671c protease: inactive; Mtb bLac sens: inactive; RecA intein inh: inactive; FBA Mtb inh: inactive; Mtb UGM inh: inactive

Results for Cc1[nH]c2ccccc2c1CCCO ?
Mtb bLac sens: inactive; RecA intein inh: inactive; Mtb UGM inh: inactive

What do the screens show for `O=C(Cn1cc(COc2c(Br)cc(F)cc2Br)nn1)c1ccc(O)cc1`?
GDH-TPI counter-1: inactive; FBA Mtb inh: inactive

Results for O=C(CCS(=O)(=O)c1ccccc1)Nc1cccc(-c2nc3ccccc3s2)c1 ?
GDH-TPI counter-1: inactive; Rv3671c protease: inactive; Mtb bLac sens: inactive; RecA intein inh: inactive; FBA Mtb inh: inactive; Mtb UGM inh: inactive

How did Cc1ccc(S(=O)(=O)N(C)C)cc1NC(=O)COC(=O)/C=C/c1ccc2ccccc2n1 do in these assays?
GDH-TPI counter-1: inactive; Rv3671c protease: inactive; Mtb bLac sens: inactive; RecA intein inh: inactive; FBA Mtb inh: inactive; Mtb UGM inh: inactive

Results for COC(=O)c1ccncc1N ?
GDH-TPI counter-1: inactive; Rv3671c protease: inactive; Mtb bLac sens: inactive; RecA intein inh: inactive; FBA Mtb inh: 47; Mtb UGM inh: inactive; Mtb FBA inh conf: inactive; GDH-TPI counter-2: inactive

What do the screens show for `Cc1ccc(S(=O)(=O)c2cc3c(=O)n4ccccc4nc3n(C3CCCC3)c2=N)cc1`?
GDH-TPI counter-1: inactive; Rv3671c protease: inactive; Mtb bLac sens: inactive; RecA intein inh: inactive; FBA Mtb inh: inactive; Mtb UGM inh: inactive

Results for CCCOc1ccccc1/C=C1\SC(N2CCCCC2)=NC1=O ?
GDH-TPI counter-1: inactive; Rv3671c protease: inactive; Mtb bLac sens: inactive; RecA intein inh: inactive; FBA Mtb inh: inactive; Mtb UGM inh: inactive

Results for O=C(NCc1cccc(Cl)c1)C1CCCN(c2ncnc3c2nc2n3CCCCC2)C1 (configuration not stated) ?
GDH-TPI counter-1: inactive; Rv3671c protease: inactive; Mtb bLac sens: inactive; RecA intein inh: inactive; FBA Mtb inh: inactive; Mtb UGM inh: inactive

Results for COc1ccccc1CCN=C(N)NS(=O)(=O)c1ccccc1F ?
GDH-TPI counter-1: inactive; Rv3671c protease: inactive; Mtb bLac sens: inactive; RecA intein inh: inactive; FBA Mtb inh: 51; Mtb UGM inh: inactive; Mtb FBA inh conf: active; GDH-TPI counter-2: 175

What do the screens show for `CC(C(=O)NC1CC(C)(C)NC(C)(C)C1)c1ccc([N+](=O)[O-])cc1` (configuration not stated)?
GDH-TPI counter-1: inactive; Rv3671c protease: inactive; Mtb bLac sens: inactive; RecA intein inh: inactive; FBA Mtb inh: inactive; Mtb UGM inh: inactive

What do the screens show for `CCC(C)n1c(-c2cccs2)nc2nc3ccccc3nc21` (configuration not stated)?
GDH-TPI counter-1: inactive; Rv3671c protease: inactive; Mtb bLac sens: inactive; RecA intein inh: inactive; FBA Mtb inh: 52.5; Mtb UGM inh: inactive; Mtb FBA inh conf: 101.7; GDH-TPI counter-2: 76.3

Results for Cc1c(CCC(=O)O)c(=O)oc2cc(OCc3cccc(Cl)c3)ccc12 ?
GDH-TPI counter-1: inactive; Rv3671c protease: inactive; Mtb bLac sens: inactive; RecA intein inh: inactive; FBA Mtb inh: 90.9; Mtb UGM inh: inactive; Mtb FBA inh conf: 114.9; GDH-TPI counter-2: 109.5

What do the screens show for `CCOc1cc(C(N)=O)cc(Br)c1OCC`?
GDH-TPI counter-1: inactive; Rv3671c protease: inactive; Mtb bLac sens: inactive; RecA intein inh: inactive; FBA Mtb inh: inactive; Mtb UGM inh: inactive

How did CC(C)CNC(=S)N(CCN(C)C)Cc1cc2cc3c(cc2[nH]c1=O)OCCO3 do in these assays?
GDH-TPI counter-1: inactive; Rv3671c protease: inactive; Mtb bLac sens: inactive; RecA intein inh: inactive; FBA Mtb inh: 27.4; Mtb UGM inh: inactive; Mtb FBA inh conf: 44.7; GDH-TPI counter-2: 38.6

Results for Cc1nccc2c1[nH]c1ccccc12 ?
GDH-TPI counter-1: inactive; Rv3671c protease: inactive; Mtb bLac sens: inactive; RecA intein inh: inactive; FBA Mtb inh: 94; Mtb UGM inh: inactive; Mtb FBA inh conf: inactive; GDH-TPI counter-2: inactive

What do the screens show for `CCN(CC)Cc1c(O)ccc2c(-c3ccccc3)cc(=O)oc12`?
GDH-TPI counter-1: inactive; Rv3671c protease: inactive; Mtb bLac sens: inactive; RecA intein inh: inactive; FBA Mtb inh: inactive; Mtb UGM inh: inactive

How did COCc1cc(=O)n2[nH]c(-c3ccc(C)cc3)cc2n1 do in these assays?
GDH-TPI counter-1: inactive; Rv3671c protease: inactive; Mtb bLac sens: inactive; RecA intein inh: inactive; FBA Mtb inh: 35.0; Mtb UGM inh: inactive; Mtb FBA inh conf: 152.4; GDH-TPI counter-2: 107.6

How did CSc1c(C#N)c(N)nc2sc(C(=O)c3ccc(Cl)c(Cl)c3)c(N)c12 do in these assays?
Rv3671c protease: inactive; Mtb bLac sens: inactive; RecA intein inh: inactive; Mtb UGM inh: inactive

What do the screens show for `O=C(OCC(=O)N1CCCc2ccccc21)c1cnc(Cl)c(Cl)c1`?
GDH-TPI counter-1: inactive; Rv3671c protease: inactive; Mtb bLac sens: inactive; RecA intein inh: inactive; FBA Mtb inh: inactive; Mtb UGM inh: inactive

How did CCOc1cc(/C=N/Nc2nc(=O)[nH]nc2C)ccc1O do in these assays?
GDH-TPI counter-1: inactive; Rv3671c protease: inactive; Mtb bLac sens: inactive; RecA intein inh: inactive; FBA Mtb inh: inactive; Mtb UGM inh: inactive

How did CN(C)c1ccc(C=NNC(=S)Nc2ccc(F)cc2)cc1 do in these assays?
GDH-TPI counter-1: 40.8; FBA Mtb inh: 31.6; Mtb FBA inh conf: inactive; GDH-TPI counter-2: inactive

How did Cc1cccc2c1-c1sc(C(=O)Nc3cccnc3)cc1CO2 do in these assays?
GDH-TPI counter-1: inactive; Rv3671c protease: inactive; Mtb bLac sens: inactive; RecA intein inh: inactive; FBA Mtb inh: 101; Mtb UGM inh: inactive; Mtb FBA inh conf: inactive; GDH-TPI counter-2: inactive

Source: PubChem BioAssay
